Where “and” joins values, the source holds several entries; their conditions need not be identical. Equal entries are not always repeated. Where a structure was tested more than once in an assay, its records may differ in their call. Calls of active or inactive are those of the source. The calls were made as follows: active = hit-call score of the fitted dose curve at least 0.9, where 1 is the maximum; inactive = score below 0.9.

Tested on in the first experiment: not listed separately
Kind of experiment: IUF_NPC2a_radial_glia_migration_120hr: Leibniz Research Institute for Environmental Medicine (IUF) 120-hour Neural Progenitor Cell Migration Assay for Radial Glia Migration (NPC2a) (AID 2284298).
Details: not given
The procedure:
IUF_NPC2-5 is a cell-based, multiplexed assay that uses hNPC, a human primary neural progenitor cells, with measurements taken at 72 or 120 hours after chemical dosing in a 96-well plate. Human neural progenitor cells (hNPC) are generated from human fetal brain cortex at gestational week (GW) 16-19. In the neural progenitor cell migration and differentiation assay (NPC2-5), hNPCs grown as spheres are plated on an extracellular matrix and migrate and differentiate out of the sphere core. The processes radial glia migration, neuronal and oligodendrocyte migration as well as neuronal differentiation, neuronal morphology and oligodendrocyte differentiation are studied using automated phase contrast imaging and automated fluorescence imaging in combination with high content image analysis. In parallel, the cell viability is assessed using an alamar blue viability assay and the cytotoxicity using a lactate dehydrogenase dependent membrane integrity assay.IUF_NPC2a_radial_glia_migration_120hr is one of 12 assay components measured from the IUF_NPC2-5 assay. The migration distance of radial glia at 120 hr is assessed in um from the edge of the sphere core to the edge of the migration area based on fluorescent images of Hoechst-positive nuclei. With the identification of each nucleus position around the sphere core, migration-related parameters can be calculated. First, a nuclei density distribution is calculated for which an algorithm determines relatively more and less dense nuclei areas. […] When the nuclei density hits a pre-defined threshold, the outer boundaries of the migration area are determined and the sphere itself is mapped out in a polynomial bounding box. Derived from this box, the size of the migration area and the migration distance are calculated for each well.Data from the IUF_NPC2a_radial_glia_migration_120hr component was analyzed at the endpoint IUF_NPC2a_ radial_glia_migration_120hr in the positive analysis fitting direction relative to DMSO as the negative control and baseline of activity. […]
Broadly, the AC50 is the midpoint of the concentration-response curve, whichever way the signal moves. In the case of `CC1=C(/C=C/C(C)=C/C=C/C(C)=C/C(=O)O)C(C)(C)CCC1`, the AC50 is 1740 nM (active).

Regarding `CC#C[C@]1(O)CC[C@H]2[C@@H]3CCC4=CC(=O)CCC4=C3[C@@H](c3ccc(N(C)C)cc3)C[C@@]21C`, the compound was classed as inactive.

`CN1CCC[C@H]1c1cccnc1`: the call was inactive.

Tested on in another experiment: not listed separately
In words: IUF_NPC2a_radial_glia_migration_72hr: Leibniz Research Institute for Environmental Medicine (IUF) 72-hour Neural Progenitor Cell Migration Assay for Radial Glia Migration (NPC2a) (AID 2284299).
Details: not given
The procedure: IUF_NPC2-5 is a cell-based, multiplexed assay that uses hNPC, a human primary neural progenitor cells, with measurements taken at 72 or 120 hours after chemical dosing in a 96-well plate. Human neural progenitor cells (hNPC) are generated from human fetal brain cortex at gestational week (GW) 16-19. In the neural progenitor cell migration and differentiation assay (NPC2-5), hNPCs grown as spheres are plated on an extracellular matrix and migrate and differentiate out of the sphere core. The processes radial glia migration, neuronal and oligodendrocyte migration as well as neuronal differentiation, neuronal morphology and oligodendrocyte differentiation are studied using automated phase contrast imaging and automated fluorescence imaging in combination with high content image analysis. In parallel, the cell viability is assessed using an alamar blue viability assay and the cytotoxicity using a lactate dehydrogenase dependent membrane integrity assay.IUF_NPC2a_radial glia_migration_72hr is one of 12 assay components measured from the IUF_NPC2-5 assay. The migration distance of radial glia at 72 hr is assessed in um from the edge of the sphere core to the edge of the migration area based on brightfield images of each well. […] Images are exported and the migration distance is measured manually in four directions using ImageJ. The mean of four measures per well is used as raw data input.Data from the IUF_NPC2a_radial_glia_migration_72hr component was analyzed at the endpoint IUF_NPC2a_radial_glia_migration_72hr in the positive analysis fitting direction relative to DMSO as the negative control and baseline of activity. […]
Culture protocol: After the cell expansion period the cells are cultured for up to four weeks in which they are passaged every week as described in 3.6. […] Therefore, half of the test condition solution (e.g. solvent control or compound dilution) is replaced by freshly prepared test condition solution.Test Method: Migration distance and cytotoxicity is determined after 72 hours based on brightfield images of each well. […]
On to `CC1=C(/C=C/C(C)=C/C=C/C(C)=C/C(=O)O)C(C)(C)CCC1`, for which the call was inactive.

In the case of `CC#C[C@]1(O)CC[C@H]2[C@@H]3CCC4=CC(=O)CCC4=C3[C@@H](c3ccc(N(C)C)cc3)C[C@@]21C`, the outcome was inactive.

`CN1CCC[C@H]1c1cccnc1`: the compound was called inactive.

Tested on in the next experiment: not listed separately
In words: IUF_NPC2b_neuronal_migration_120hr: Leibniz Research Institute for Environmental Medicine (IUF) 120-hour Neural Progenitor Cell Migration Assay for Neuron Migration (NPC2b) (AID 2284300).
Details: not given
As to the method:
IUF_NPC2-5 is a cell-based, multiplexed assay that uses hNPC, a human primary neural progenitor cells, with measurements taken at 72 or 120 hours after chemical dosing in a 96-well plate. Human neural progenitor cells (hNPC) are generated from human fetal brain cortex at gestational week (GW) 16-19. In the neural progenitor cell migration and differentiation assay (NPC2-5), hNPCs grown as spheres are plated on an extracellular matrix and migrate and differentiate out of the sphere core. The processes radial glia migration, neuronal and oligodendrocyte migration as well as neuronal differentiation, neuronal morphology and oligodendrocyte differentiation are studied using automated phase contrast imaging and automated fluorescence imaging in combination with high content image analysis. In parallel, the cell viability is assessed using an alamar blue viability assay and the cytotoxicity using a lactate dehydrogenase dependent membrane integrity assay.IUF_NPC2b_neuronal_migration_120hr is one of 12 assay components measured from the IUF_NPC2-5 assay. […] Neuronal migration is normalized to radial glia migration distance at 120 hr.Data from the IUF_NPC2b_neuronal_migration_120hr component was analyzed at the endpoint IUF_NPC2b_neuronal_migration_120hr in the positive analysis fitting direction relative to DMSO as the negative control and baseline of activity. […]
Culture protocol: After the cell expansion period the cells are cultured for up to four weeks in which they are passaged every week as described in 3.6. […] Therefore, half of the test condition solution (e.g. solvent control or compound dilution) is replaced by freshly prepared test condition solution.Test Method: Migration distance and cytotoxicity is determined after 72 hours based on brightfield images of each well. […] On the ICC images, migration after 120 hours, neuronal and oligodendrocyte number, neuronal morphology and neuron/oligodendrocyte specific migration is assessed. immunocytochemical staining (ICC) generates an image for each sphere. […]
As to `CC1=C(/C=C/C(C)=C/C=C/C(C)=C/C(=O)O)C(C)(C)CCC1`, the call was inactive.

For the compound `CC#C[C@]1(O)CC[C@H]2[C@@H]3CCC4=CC(=O)CCC4=C3[C@@H](c3ccc(N(C)C)cc3)C[C@@]21C`, the call was inactive.

Consider `CN1CCC[C@H]1c1cccnc1`, for which the result was inactive.

Tested on in a further experiment: not listed separately
In words: IUF_NPC3_neuronal_differentiation_120hr: Leibniz Research Institute for Environmental Medicine (IUF) 120-hour Neuronal Differentiation Assay (NPC3) (AID 2284301).
Details: not given
The method in brief: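 Value is percent TUBB3-positive neurons among Hoechst-stained nuclei in the migration area, scored by trained CNN after 120 h differentiation. Primary hNPC spheres on poly-D-lysine/laminin, N2 medium, continuous dosing from day 0, half-refeed day 3; DMSO reference.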
`CC1=C(/C=C/C(C)=C/C=C/C(C)=C/C(=O)O)C(C)(C)CCC1`: the call was inactive.

Take `CC#C[C@]1(O)CC[C@H]2[C@@H]3CCC4=CC(=O)CCC4=C3[C@@H](c3ccc(N(C)C)cc3)C[C@@]21C`: the result was inactive.

Turning to `CN1CCC[C@H]1c1cccnc1`, the outcome was inactive.

Tested on in a further experiment: not listed separately
Kind of experiment: IUF_NPC4_neurite_length_120hr: Leibniz Research Institute for Environmental Medicine (IUF) 120-hour Neuronal Morphology Assay for Neurite Length (NPC4) (AID 2284302).
Details: not given
The method in brief: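 Neurite length, the mean in um across TUBB3-stained neurons, is derived by skeletonization of high-content images after 120 h differentiation. Compound exposure, 7 concentrations plus solvent control, ran from plating of hNPC spheres on poly-D-lysine/laminin, with medium half-replaced on day 3.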
Regarding `CC1=C(/C=C/C(C)=C/C=C/C(C)=C/C(=O)O)C(C)(C)CCC1`, the compound was classed as inactive.

As for `CC#C[C@]1(O)CC[C@H]2[C@@H]3CCC4=CC(=O)CCC4=C3[C@@H](c3ccc(N(C)C)cc3)C[C@@]21C`, the result was inactive.

Take `CN1CCC[C@H]1c1cccnc1`: the outcome was inactive.

Read-out in a further experiment: CD69, CD69 (gene 969)
In words: BSK_LPS_CD69: BioMAP Diversity Plus: LPS Assay for CD69 Biomarker Activity (AID 2284303). As to conditions: primary human HUVEC with PBMC. The method in brief: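 CD69 surface levels were read by ELISA after 24 h chemical treatment of an LPS-stimulated HUVEC plus PBMC co-culture; positive-direction fit against DMSO vehicle.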
Consider `NCC(F)(F)C(F)(F)C(F)(F)C(F)(F)C(F)(F)C(F)(F)C(F)(F)F`, for which the outcome was inactive.

For the compound `C=C(C)C(=O)OCCC(F)(F)C(F)(F)C(F)(F)C(F)(F)C(F)(F)C(F)(F)F`, the result was inactive.

Take `OCCC(F)(F)C(F)(F)C(F)(F)C(F)(F)C(F)(F)C(F)(F)C(F)(F)C(F)(F)F`: the AC50 was 30 µM (active) and 2.1 µM (active).

In the case of `OCCC(F)(F)C(F)(F)C(F)(F)C(F)(F)C(F)(F)C(F)(F)F`, the outcome was inactive.

Consider `C[C@@H]1C[C@H]2[C@@H]3CCC4=CC(=O)C=C[C@]4(C)[C@@]3(F)[C@@H](O)C[C@]2(C)[C@@]1(O)C(=O)COP(=O)(O)O`, for which the outcome was inactive.

As for `FC(F)(I)C(F)(F)C(F)(F)C(F)(F)C(F)(F)C(F)(F)I`, the AC50 is 4.49 µM (active) and 40.5 µM (active) and 53.2 µM (active); the result was inactive.

These data come from PubChem BioAssay (EPA / NIEHS).
